In the library only some 7.6% were active in any assay of this set; here they are far more common.
MCF10A rereplic: inducers of DNA re-replication in MCF 10A breast cells; MCF 10A DNA re-replication, Hoechst nuclear intensity, 48 h; Potency, µM (top dose mostly 46.1 µM), usual class: activators; 350,000 tested, 2.9% active; note: nearly all actives have a fitted effect of over 50% in size
KB-3-1 tox: kills parental KB-3-1 adenocarcinoma cells | 400,000 tested, 1.4% active | Potency, µM (titrated, usually from 46.1 µM), actives largely listed as cytotoxic | KB-3-1 viability, CellTiter-Glo ATP luminescence, 72 h; note: nearly all actives have a fitted effect of over 60% in size
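Using CellTiter-Glo luminescence, growth of non-resistant KB-3-1 adenocarcinoma cells is assessed 72 h after pin-tool compound addition at 37 °C. Normalized responses across the concentration series yield fitted curves.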
hERG WT inh: KCNH2 (human, wildtype) channel inhibition | U2OS, BacMam KCNH2, thallium flux FluxOr; hits give low values | activity change, % at 1.84 µM | 340,000 tested, 0.37% active | AID 720551;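 active = maximum activity change below -70%; inconclusive = maximum activity change between -70% and -50%; inactive = maximum activity change above -50%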
Target sequence (Q12809 whole entry, looked up): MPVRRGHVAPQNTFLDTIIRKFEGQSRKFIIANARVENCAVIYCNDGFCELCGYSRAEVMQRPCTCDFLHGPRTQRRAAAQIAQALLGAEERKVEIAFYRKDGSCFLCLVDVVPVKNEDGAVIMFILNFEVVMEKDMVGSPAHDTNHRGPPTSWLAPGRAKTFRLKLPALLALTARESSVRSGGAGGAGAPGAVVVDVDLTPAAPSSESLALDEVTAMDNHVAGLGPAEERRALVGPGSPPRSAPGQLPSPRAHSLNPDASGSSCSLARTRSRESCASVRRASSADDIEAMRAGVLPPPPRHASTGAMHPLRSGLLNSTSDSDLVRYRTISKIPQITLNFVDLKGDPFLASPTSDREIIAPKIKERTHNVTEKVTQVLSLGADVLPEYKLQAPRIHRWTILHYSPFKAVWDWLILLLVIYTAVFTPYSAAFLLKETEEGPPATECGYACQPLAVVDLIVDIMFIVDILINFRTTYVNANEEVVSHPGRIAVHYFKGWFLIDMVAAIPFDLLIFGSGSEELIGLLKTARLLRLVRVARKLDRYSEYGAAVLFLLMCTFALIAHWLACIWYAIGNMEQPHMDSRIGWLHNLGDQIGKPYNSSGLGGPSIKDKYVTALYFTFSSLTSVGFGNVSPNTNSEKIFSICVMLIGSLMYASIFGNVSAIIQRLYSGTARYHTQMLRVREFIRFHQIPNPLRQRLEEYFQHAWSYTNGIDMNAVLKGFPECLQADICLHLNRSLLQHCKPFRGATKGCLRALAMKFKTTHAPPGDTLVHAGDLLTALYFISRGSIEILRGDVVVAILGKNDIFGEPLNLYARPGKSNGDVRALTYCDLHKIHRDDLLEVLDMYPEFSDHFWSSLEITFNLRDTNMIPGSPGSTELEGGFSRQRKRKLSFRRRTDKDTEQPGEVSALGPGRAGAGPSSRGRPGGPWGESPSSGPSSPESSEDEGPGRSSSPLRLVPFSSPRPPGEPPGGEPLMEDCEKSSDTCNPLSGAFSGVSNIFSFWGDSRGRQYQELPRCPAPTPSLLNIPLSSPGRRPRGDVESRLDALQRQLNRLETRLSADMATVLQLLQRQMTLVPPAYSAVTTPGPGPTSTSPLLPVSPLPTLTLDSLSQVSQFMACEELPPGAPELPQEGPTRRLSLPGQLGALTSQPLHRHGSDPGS
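U2OS cells transduced with wild-type KCNH2 virus are loaded with FluxOr dye for 45 min, and thallium flux is measured in kinetic reads before and after stimulation buffer. Rate constants are normalized to DMSO controls.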
KB-V1 MDR tox: KB-V1 MDR subline cytotoxicity | AID 1347076 | Potency, µM (series often up to 46.1 µM), hits mostly cytotoxic | 400,000 tested, 3.4% active | KB-V1 MDR cells viability, CellTiter-Glo, 72 h; note: nearly all actives have a fitted effect of over 60% in size
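Following 72 h at 37 degrees C with compound, KB-V1 cell viability was read by CellTiter-Glo luminescence, medium being phenol-red-free DMEM plus 10% FBS; concentration-response parameters came from normalized, curve-fitted qHTS data.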
SW480 rereplic: induces DNA re-replication in SW480 colon adenocarcinoma cells | SW480 DNA re-replication, Hoechst DNA content imaging, 48 h | Potency, µM (top dose mostly 46.1 µM), hits mostly activators | 340,000 tested, 1.8% active | AID 624297; note: nearly all actives have a fitted effect of over 55% in size
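Readout is total intensity of Hoechst-stained nuclei, excited at 405 nm and collected at 500-530 nm. Compound treatment lasted 48 hr at 37 C in 5% CO2 before staining.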
KCNH2 3.1 inh: inhibitors of human KCNH2 3.1 potassium channel isoform | U2OS KCNH2 3.1, thallium flux FluxOr; hits give low values | activity change, % (tested at about 1.8 µM) | 340,000 tested, 0.95% active | AID 720553;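 active = maximum activity change below -70%; inconclusive = maximum activity change from -70% to -50%; inactive = maximum activity change above -50%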;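 note: thallium influx rate constant from kinetic fluorescence after stimulation buffer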
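Channel expression came from 3.1 mutant virus (1.77 x 10^8 /mL) applied to suspended U2OS cells for 4 h. Flux was tracked with FluxOr dye plus Red40 quencher, and kinetic rate constants normalized to controls.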
Each line names hits and unclear results; the compound was inactive in the other large screens. Unless noted, calls come from the whole dose curve; as a rule, active = well fitted curve in the direction sought with a large enough effect; inconclusive = small, poorly fitted or top-dose-only effect, or another doubt; inactive = no such curve, though single readings can be large; an effect the other way counts as inactive or inconclusive.

CC(C)(C)c1ccc(OCCCn2ccnc2)cc1	MCF10A rereplic inconclusive, KCNH2 3.1 inh inconclusive
CC(C)(C)C1CCC(CN2C(Nc3ccccc3)=NC[C@@H]2Cc2ccccc2)CC1 (stereo not given in full)	KB-3-1 tox inconclusive, KB-V1 MDR tox 18.4µM, SW480 rereplic inconclusive (no result: hERG WT inh, KCNH2 3.1 inh)
CCOC(=O)c1ccc(NC(=O)c2cccc(S(=O)(=O)N3CCOCC3)c2)cc1	KB-V1 MDR tox 23µM
O=C(CSc1nnc(Cn2nnc(-c3ccccc3)n2)n1-c1ccccc1)Nc1ccccc1	KB-V1 MDR tox 15µM
Cc1ccc(-n2nc3c(N4CCC(C(=O)NCc5ccccc5C)CC4)nnc(C)c3c2C)cc1	MCF10A rereplic inconclusive, KB-3-1 tox inconclusive, KB-V1 MDR tox inconclusive
Cc1ccc(/C(N)=N/OC(=O)C23CC4CC(CC(C4)C2)C3)cc1	MCF10A rereplic 18µM, KB-3-1 tox inconclusive, KB-V1 MDR tox inconclusive
c1ccc2c(N=NN3CCCCC3)ccnc2c1	KB-3-1 tox inconclusive (no result: MCF10A rereplic, hERG WT inh, SW480 rereplic, KCNH2 3.1 inh)
COc1ccc(NC(=O)c2cc(C3CCCCN3S(=O)(=O)c3ccc(C#N)cc3)on2)c(C)c1 (stereo not given)	none (no result: MCF10A rereplic, hERG WT inh, SW480 rereplic, KCNH2 3.1 inh)
O=C(NCCN1CCOCC1)c1noc2c1CCc1ccccc1-2	KB-V1 MDR tox 11.6µM
C[C@H]1CCC(=O)N([C@H](CN=[N+]=[N-])Cc2ccccc2)CC1	KB-V1 MDR tox inconclusive (no result: hERG WT inh, KCNH2 3.1 inh)
CCOc1ccc(S(=O)(=O)N2c3ccccc3CC2C)cc1 (stereo not given)	MCF10A rereplic inconclusive, KB-3-1 tox 1.2µM, KB-V1 MDR tox 1.5µM, SW480 rereplic 1.6µM
Cc1ccc(NC(=O)C2C(=O)N(C)c3ccccc32)cc1 (stereo not given)	MCF10A rereplic inconclusive
O=C1c2ccccc2C(=O)N1CC(=O)N1c2ccccc2Sc2ccc(C(F)(F)F)cc21	KB-V1 MDR tox 18.4µM
O=C(CN1C(=O)NC2(CCCC2)C1=O)Nc1ccccc1N1CCCCC1	none
OC(c1ccccc1)C(NCCNCc1ccccc1)c1ccccc1 (stereo not given)	MCF10A rereplic inconclusive, SW480 rereplic inconclusive
Cc1cc(NC(=O)CSc2nnc(-c3ccccc3)o2)no1	none
CCCN(CCC)CCNC(=O)CN1C(=O)COc2ccc(S(=O)(=O)N3CCOCC3)cc21	none
Cn1cc(C(=O)N/N=C/c2ccc(Br)c([N+](=O)[O-])c2)c2ccccc21	KB-3-1 tox 16µM, SW480 rereplic inconclusive
O=C(/C=C/c1ccco1)NC(=S)Nc1nc(-c2ccc3ccccc3c2)cs1	MCF10A rereplic 1.2µM, KB-3-1 tox 4.6µM, KB-V1 MDR tox 5.2µM, SW480 rereplic inconclusive
O=C(CSc1nnc2c3ccccc3c3ccccc3c2n1)Nc1ccccc1F	KB-V1 MDR tox 3.7µM
CCOC(=O)C1=C(COC(=O)c2ccccc2[N+](=O)[O-])NC(=O)NC1C (stereo not given)	SW480 rereplic inconclusive
CC(=O)c1ccc(S(=O)(=O)Nc2cccc(-c3ccc(N4CCCC4)nn3)c2)cc1	none (no result: MCF10A rereplic, hERG WT inh, SW480 rereplic, KCNH2 3.1 inh)
N#C/C(=C\c1c(N2CCCCC2)nc2ccccn2c1=O)C(=O)NCc1ccco1	KB-3-1 tox inconclusive, KB-V1 MDR tox 2.91µM
CCCn1nc(NC(=O)c2cccs2)c2cc3ccc(C)cc3nc21	MCF10A rereplic inconclusive, SW480 rereplic 15µM
CC(C)(C)C(=O)Nc1nc(C2CCCN2S(=O)(=O)c2ccc(Cl)cc2)cs1 (stereo not given)	none
Cc1ccccc1COc1ccc(/C=N/NC(=O)c2nnn(-c3nonc3N)c2CN2CCC(C)CC2)cc1	KCNH2 3.1 inh inconclusive
CNC(=O)COc1ccc(Nc2nnc(-c3ccc(C)c(S(=O)(=O)NC(C)(C)C)c3)c3ccccc23)cc1	none (no result: MCF10A rereplic, hERG WT inh, SW480 rereplic, KCNH2 3.1 inh)
O=C1NC(=Nc2ccc(Cl)cc2)SC1Cc1cc(Cl)ccc1Cl (stereo not given)	MCF10A rereplic inconclusive, KB-V1 MDR tox 15µM
Cc1cccc2cc3c(NC(=O)c4ccccn4)nn(C)c3nc12	MCF10A rereplic 8.2µM, SW480 rereplic inconclusive
Cc1cn([C@H]2C[C@H](O)[C@@H](CNCc3cc(Cl)ccc3OCc3ccc(Cl)cc3)O2)c(=O)[nH]c1=O	none (no result: MCF10A rereplic, SW480 rereplic)
CCCC(=O)N1CCN(c2ccc(NC(=O)c3cc4ccccc4o3)cc2Cl)CC1	MCF10A rereplic 6.5µM, KB-3-1 tox inconclusive, hERG WT inh inconclusive, KB-V1 MDR tox inconclusive, KCNH2 3.1 inh -90
CCOCCCn1c(SCC(=O)Nc2ccccc2)nc2ccccc2c1=O	none
COc1ccc(Nc2nc(-c3c[nH]c4ccccc34)cs2)cc1	MCF10A rereplic 16µM, KB-3-1 tox inconclusive, SW480 rereplic inconclusive
Cc1cccc(C(=O)NCC(=O)N2CCCC2)c1	KB-V1 MDR tox inconclusive
Cc1nn(-c2ccc(Cl)cc2)c(=O)c2ccccc12	none (no result: hERG WT inh)
COc1ccc(Cc2nnc(NC(=O)c3ccc(OC)c(OC)c3)s2)cc1	MCF10A rereplic 3.7µM, KB-3-1 tox inconclusive, SW480 rereplic inconclusive
Cc1ccc(-n2cc(CNCCCn3ccnc3C)c(-c3ccc(F)cc3)n2)cc1	MCF10A rereplic inconclusive, KB-3-1 tox inconclusive, KB-V1 MDR tox 20.6µM, SW480 rereplic inconclusive, KCNH2 3.1 inh inconclusive
O=C(CN1CCC(C(=O)c2ccc3c(c2)OCCO3)CC1)Nc1ccccc1F	SW480 rereplic inconclusive
CCNC(=O)N(CC)C[C@H]1N[C@@](C)(C(=O)OC)[C@H]2C(=O)N(Cc3ccccc3)C(=O)[C@@H]12	SW480 rereplic 0.231µM
Cc1cccc2c(C(=O)N3CCN(c4ccccn4)CC3)cc(-c3cccc(Br)c3)nc12	KB-3-1 tox inconclusive, KB-V1 MDR tox inconclusive, SW480 rereplic 16µM
COc1ccc(CN2C[C@@H](CO)O[C@@H](n3cnc4c(N5CCN(c6ccccc6)CC5)ncnc43)C2)cc1	none (no result: MCF10A rereplic, hERG WT inh, SW480 rereplic, KCNH2 3.1 inh)
C/C(CC(=O)Nc1ccc2c(c1)OCCO2)=N\NC(=O)COc1ccc(C)cc1Br	none
CCC(=O)/C=C1\Sc2ccc(OC)cc2N1CC	KB-3-1 tox inconclusive, KB-V1 MDR tox 15µM
C/C(=N\NC(=O)c1c(Cl)c(C)nn1C)c1ccc(NC(=O)COc2ccc(Cl)cc2C)cc1	MCF10A rereplic 21µM
Cc1ccc(S(=O)(=O)N(C)c2ccc(OCC(=O)Nc3nc(-c4ccccc4)cs3)cc2)cc1	MCF10A rereplic inconclusive
O=C1CCN(CCc2ccccc2)CCN1[C@H](CSc1ccc(Br)cc1)c1ccccc1	MCF10A rereplic inconclusive, hERG WT inh -169.5, KCNH2 3.1 inh -113.2
COc1ccc(-c2nc(NC(=O)c3ccc(OCC(=O)Nc4ccc(F)cc4)c(OC)c3)sc2C)cc1	MCF10A rereplic 21µM
Cc1nc2sccn2c(=O)c1CCN1CCC(=C(c2ccc(F)cc2)c2ccc(F)cc2)CC1	MCF10A rereplic 2.1µM, hERG WT inh -149, KB-V1 MDR tox inconclusive, SW480 rereplic inconclusive, KCNH2 3.1 inh -114
O=C(Nc1ccc(C(=O)N2CCN(c3ccccc3F)CC2)cc1)c1nsc2ccccc12	none (no result: MCF10A rereplic, hERG WT inh, SW480 rereplic, KCNH2 3.1 inh)
